# In the supplement of paper PMC8728848:
# This is one part of a sample in which the strongest signals are shown more often than they occur.
# B1: GSL-I-B4 (Griffonia simplicifolia) (protein)
# chain: NFWSDVEDSIIFQGDANTTAGTLQLCKTNQYGTPLQWSAGRALYSDPVQLWDNKTESVASFYTEFTFFLKITGNGPADGLAFFLAPPDSDVKDAGEYLGLFNKSTATQPSKNQVVAVEFDTWTNPNFPEPSYRHIGINVNSIVSVATKRWEDSDIFSGKIATARISYDGSAEILTVVLSYPDGSDYILSHSVDMRQNLPESVRVGISASTGNNQFLTVYILSWRFSSNLQSTSVKAAMEPEITRTVV
# Experiments:
# Assay in all cases: glycan array binding signal (z-score within array); higher = stronger binding
# Details in all cases: glycan notation: IUPAC condensed, linker removed
# [1] = target: Fuc(a1-2)Gal(b1-3)GalNAc(a1-3)[Fuc(a1-2)]Gal(b1-4)Glc
# In short: (§1)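 The binding signal is a Z-score computed within each array and averaged over linkers. Arrays of the same protein sequence at different concentrations or buffers were also averaged together. Data originate from 3228 arrays in the Consortium for Functional Glycomics database, kept only where the protein sequence was available.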
# [2] = target: Fuc(a1-2)Gal(b1-4)[Fuc(a1-3)]GlcNAc
# In short: as §1
# [3] = target: Fuc(a1-2)[Gal(a1-3)]Gal(b1-3)GalNAc
# In short: as §1
# [4] = target: Fuc(a1-2)[Gal(a1-3)]Gal(b1-3)GlcNAc(b1-2)Man(a1-3)[Fuc(a1-2)[Gal(a1-3)]Gal(b1-3)GlcNAc(b1-2)Man(a1-6)]Man(b1-4)GlcNAc(b1-4)GlcNAc
# In short: as §1
# [5] = target: Fuc(a1-2)[Gal(a1-3)]Gal(b1-3)GlcNAc(b1-2)Man(a1-3)[Fuc(a1-2)[Gal(a1-3)]Gal(b1-3)GlcNAc(b1-2)Man(a1-6)]Man(b1-4)GlcNAc(b1-4)[Fuc(a1-6)]GlcNAc
# In short: as §1
# [6] = target: Fuc(a1-2)[Gal(a1-3)]Gal(b1-4)GlcNAc(b1-2)Man(a1-3)[Fuc(a1-2)[Gal(a1-3)]Gal(b1-4)GlcNAc(b1-2)Man(a1-6)]Man(b1-4)GlcNAc(b1-4)GlcNAc
# In short: as §1
# [7] = target: Fuc(a1-2)[GalNAc(b1-3)]Gal
# In short: as §1
# [8] = target: Fuc(a1-3)[Gal(b1-4)]GlcNAc(b1-3)GalNAc
# In short: as §1
# [9] = target: Fuc(a1-3)[Gal(b1-4)]GlcNAc(b1-6)[Gal(b1-3)GlcNAc(b1-3)]Gal(b1-4)Glc
# In short: as §1
# [10] = target: Gal(a1-2)Gal
# In short: as §1
# [11] = target: Gal(a1-3)Fuc(a1-2)Gal(b1-4)GlcNAc(b1-3)[Gal(a1-3)Fuc(a1-2)Gal(b1-4)GlcNAc(b1-6)]GalNAc
# In short: as §1
# [12] = target: Gal(a1-3)Gal(b1-3)GlcNAc(b1-2)Man
# In short: as §1
# [13] = target: Gal(a1-3)Gal(b1-4)GlcNAc
# In short: as §1
# [14] = target: Gal(a1-3)Gal(b1-4)GlcNAc(b1-2)Man(a1-3)[Gal(a1-3)Gal(b1-4)GlcNAc(b1-2)Man(a1-6)]Man(b1-4)GlcNAc(b1-4)GlcNAc
# In short: as §1
# [15] = target: Gal(a1-3)Gal(b1-4)[Fuc(a1-3)]GlcNAc
# In short: as §1
# [16] = target: Gal(a1-3)[Gal(a1-4)]Gal(b1-4)GlcNAc
# In short: as §1
# [17] = target: Gal(a1-4)Gal(b1-3)GlcNAc(b1-2)Man(a1-3)[Gal(a1-4)Gal(b1-3)GlcNAc(b1-2)Man(a1-6)]Man(b1-4)GlcNAc(b1-4)GlcNAc
# In short: as §1
# [18] = target: Gal(a1-4)Gal(b1-4)GlcNAc(b1-2)Man(a1-3)[Gal(a1-4)Gal(b1-4)GlcNAc(b1-2)Man(a1-6)]Man(b1-4)GlcNAc(b1-4)GlcNAc
# In short: as §1
# [19] = target: Gal(a1-4)GlcNAc
# In short: as §1
# [20] = target: Gal(b1-3)GalNAc(a1-3)[Fuc(a1-2)]Gal(b1-4)GlcNAc
# In short: as §1
# [21] = target: Gal(b1-3)GlcNAc(a1-6)Gal(b1-4)GlcNAc
# In short: as §1
# [22] = target: Gal(b1-3)GlcNAc(b1-2)Man
# In short: as §1
# [23] = target: Gal(b1-3)GlcNAc(b1-2)[Gal(b1-3)GlcNAc(b1-6)]Man(a1-6)[Gal(b1-3)GlcNAc(b1-2)Man(a1-3)]Man(b1-4)GlcNAc(b1-4)GlcNAc
# In short: as §1
# [24] = target: Gal(b1-3)GlcNAc(b1-3)Gal(b1-4)GlcNAc
# In short: as §1
# [25] = target: Gal(b1-3)GlcNAc(b1-3)Gal(b1-4)GlcNAc(b1-6)[Gal(b1-3)GlcNAc(b1-3)]Gal(b1-4)Glc
# In short: as §1
# [26] = target: Gal(b1-3)GlcNAc(b1-3)Gal(b1-4)[Fuc(a1-3)]GlcNAc
# In short: as §1
# [27] = target: Gal(b1-4)GlcNAc(b1-2)Man(a1-3)[Gal(b1-4)GlcNAc(b1-2)Man(a1-6)][Gal(b1-4)GlcNAc(b1-4)]Man(b1-4)GlcNAc(b1-4)[Fuc(a1-6)]GlcNAc
# In short: as §1
# [28] = target: Gal(b1-4)GlcNAc(b1-2)Man(a1-3)[GlcNAc(b1-4)][Gal(b1-4)GlcNAc(b1-2)Man(a1-6)]Man(b1-4)GlcNAc(b1-4)GlcNAc
# In short: as §1
# [29] = target: Gal(b1-4)GlcNAc(b1-2)Man(a1-6)Man(b1-4)GlcNAc(b1-4)GlcNAc
# In short: as §1
# [30] = target: Gal(b1-4)GlcNAc(b1-3)Gal(b1-4)GlcNAc(b1-3)Gal(b1-4)GlcNAc(b1-3)Gal(b1-4)GlcNAc(b1-3)Gal(b1-4)GlcNAc(b1-3)Gal(b1-4)GlcNAc(b1-2)Man(a1-3)[Gal(b1-4)GlcNAc(b1-3)Gal(b1-4)GlcNAc(b1-3)Gal(b1-4)GlcNAc(b1-3)Gal(b1-4)GlcNAc(b1-3)Gal(b1-4)GlcNAc(b1-3)Gal(b1-4)GlcNAc(b1-2)Man(a1-6)]Man(b1-4)GlcNAc(b1-4)GlcNAc
# In short: as §1
# [31] = target: Gal3S(b1-4)Glc
# In short: as §1
# [32] = target: Gal3S(b1-4)GlcNAc
# In short: as §1
# [33] = target: GalNAc(a1-3)GalNAc(b1-3)Gal(a1-4)Gal(b1-4)Glc
# In short: as §1
# [34] = target: GalNAc3S(b1-4)GlcNAc
# In short: as §1
# [35] = target: GlcNAc(a1-4)Gal(b1-4)GlcNAc
# In short: as §1
# [36] = target: GlcNAc(b1-2)[GlcNAc(b1-4)]Man(a1-3)[GlcNAc(b1-4)][GlcNAc(b1-2)[GlcNAc(b1-6)]Man(a1-6)]Man(b1-4)GlcNAc(b1-4)GlcNAc
# In short: as §1
# [37] = target: GlcNAc(b1-2)[GlcNAc(b1-4)]Man(a1-3)[GlcNAc(b1-4)][GlcNAc(b1-2)[GlcNAc(b1-6)]Man(a1-6)]Man(b1-4)GlcNAc(b1-4)[Fuc(a1-6)]GlcNAc
# In short: as §1
# [38] = target: GlcNAc(b1-3)Gal(b1-4)GlcNAc
# In short: as §1
# [39] = target: GlcNAc(b1-3)Gal(b1-4)GlcNAc(b1-3)Gal(b1-4)GlcNAc(b1-2)Man(a1-3)[GlcNAc(b1-3)Gal(b1-4)GlcNAc(b1-3)Gal(b1-4)GlcNAc(b1-2)Man(a1-6)]Man(b1-4)GlcNAc(b1-4)GlcNAc
# In short: as §1
# [40] = target: GlcNAc(b1-3)Gal(b1-4)GlcNAc(b1-3)GalNAc
# In short: as §1
# [41] = target: GlcNAc(b1-3)[GlcNAc(b1-4)][GlcNAc(b1-6)]GlcNAc
# In short: as §1
# [42] = target: GlcNAc(b1-3)[GlcNAc(b1-6)]GalNAc
# In short: as §1
# [43] = target: Neu5Ac(a2-3)Gal(b1-3)GlcNAc(b1-2)Man(a1-3)[GlcNAc(b1-4)][Neu5Ac(a2-3)Gal(b1-3)GlcNAc(b1-2)Man(a1-6)]Man(b1-4)GlcNAc(b1-4)GlcNAc
# In short: as §1
# [44] = target: Neu5Ac(a2-3)Gal(b1-4)GlcNAc(b1-2)Man
# In short: as §1
# [45] = target: Neu5Ac(a2-3)Gal(b1-4)GlcNAc(b1-2)Man(a1-3)[Neu5Ac(a2-3)Gal(b1-4)GlcNAc(b1-2)Man(a1-6)]Man(b1-4)GlcNAc(b1-4)[Fuc(a1-6)]GlcNAc
# In short: as §1
# [46] = target: Neu5Ac(a2-3)Gal(b1-4)GlcNAc(b1-3)Gal(b1-4)GlcNAc(b1-2)Man(a1-3)[Neu5Ac(a2-3)Gal(b1-4)GlcNAc(b1-3)Gal(b1-4)GlcNAc(b1-2)Man(a1-6)]Man(b1-4)GlcNAc(b1-4)GlcNAc
# In short: as §1
# [47] = target: Neu5Ac(a2-3)Gal(b1-4)GlcNAc(b1-6)[Gal(b1-3)]GalNAc
# In short: as §1
# [48] = target: Neu5Ac(a2-3)Gal(b1-4)GlcNAc(b1-6)[Neu5Ac(a2-3)Gal(b1-3)]GalNAc
# In short: as §1
# [49] = target: Neu5Ac(a2-3)Gal(b1-4)[Fuc(a1-3)]GlcNAc(b1-2)Man
# In short: as §1
# [50] = target: Neu5Ac(a2-3)GalNAc(b1-4)GlcNAc
# In short: as §1
# [51] = target: Neu5Ac(a2-6)GlcNAc(b1-4)GlcNAc(b1-4)GlcNAc
# In short: as §1
# [52] = target: Neu5Ac(a2-8)Neu5Ac(a2-8)Neu5Ac
# In short: as §1
# [53] = target: Neu5Ac9Ac(a2-3)Gal(b1-4)GlcNAc
# In short: as §1
binder,measurement,setting,value
B1,glycan array binding signal (z-score),[1],-0.132
same,glycan array binding signal (z-score),[2],-0.131
same,glycan array binding signal (z-score),[3],0.853
same,glycan array binding signal (z-score),[4],1.74
same,glycan array binding signal (z-score),[5],0.077
same,glycan array binding signal (z-score),[6],3.69
same,glycan array binding signal (z-score),[7],-0.12
same,glycan array binding signal (z-score),[8],-0.197
same,glycan array binding signal (z-score),[9],-0.155
same,glycan array binding signal (z-score),[10],5.94
same,glycan array binding signal (z-score),[11],1.98
same,glycan array binding signal (z-score),[12],1.88
same,glycan array binding signal (z-score),[13],2
same,glycan array binding signal (z-score),[14],7.78
same,glycan array binding signal (z-score),[15],6.03
same,glycan array binding signal (z-score),[16],1.71
same,glycan array binding signal (z-score),[17],5.37
same,glycan array binding signal (z-score),[18],1.52
same,glycan array binding signal (z-score),[19],13.8
same,glycan array binding signal (z-score),[20],-0.212
same,glycan array binding signal (z-score),[21],-0.155
same,glycan array binding signal (z-score),[22],-0.171
same,glycan array binding signal (z-score),[23],-0.138
same,glycan array binding signal (z-score),[24],-0.228
same,glycan array binding signal (z-score),[25],-0.187
same,glycan array binding signal (z-score),[26],-0.177
same,glycan array binding signal (z-score),[27],-0.172
same,glycan array binding signal (z-score),[28],-0.15
same,glycan array binding signal (z-score),[29],-0.205
same,glycan array binding signal (z-score),[30],-0.133
same,glycan array binding signal (z-score),[31],-0.151
same,glycan array binding signal (z-score),[32],-0.174
same,glycan array binding signal (z-score),[33],-0.156
same,glycan array binding signal (z-score),[34],-0.159
same,glycan array binding signal (z-score),[35],-0.12
same,glycan array binding signal (z-score),[36],-0.089
same,glycan array binding signal (z-score),[37],-0.062
same,glycan array binding signal (z-score),[38],-0.186
same,glycan array binding signal (z-score),[39],0.066
same,glycan array binding signal (z-score),[40],-0.208
same,glycan array binding signal (z-score),[41],-0.144
same,glycan array binding signal (z-score),[42],-0.161
same,glycan array binding signal (z-score),[43],-0.151
same,glycan array binding signal (z-score),[44],-0.197
same,glycan array binding signal (z-score),[45],-0.214
same,glycan array binding signal (z-score),[46],0.149
same,glycan array binding signal (z-score),[47],-0.23
same,glycan array binding signal (z-score),[48],-0.212
same,glycan array binding signal (z-score),[49],-0.187
same,glycan array binding signal (z-score),[50],-0.157
same,glycan array binding signal (z-score),[51],-0.169
same,glycan array binding signal (z-score),[52],-0.144
same,glycan array binding signal (z-score),[53],-0.134
